Drawing on ChEMBL document CHEMBL1961873, “Compounds: GSK PKIS; Assays: Nanosyn kinase panel” (2012), this text covers inhibition for six molecules.

Assay [1] has as its target Serine/threonine-protein kinase 26 (Homo sapiens) (UniProt Q9P289). Particulars: at 1 µM.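 Also: mean inhibition of MST4 kinase activity, reported from the GSK PKIS inhibitor-set screening panel.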
The target in assay [2] is Serine/threonine-protein kinase PAK 1 (Homo sapiens) (UniProt Q13153). Particulars: at 0.1 µM.
Assay [3] has the same target. Particulars: at 1 µM.
Assay [4] concerns the target Serine/threonine-protein kinase PAK 2 (Homo sapiens) (UniProt Q13177). Particulars: at 0.1 µM.
For assay [5] the target is unchanged. Particulars: at 1 µM.
Assay [6] concerns the target Serine/threonine-protein kinase PAK 3 (Homo sapiens) (UniProt O75914). Particulars: at 0.1 µM.
Assay [7] shares this target. Particulars: at 1 µM.
The target in assay [8] is Serine/threonine-protein kinase PAK 5 (Homo sapiens) (UniProt Q9P286). To be noted: at 0.1 µM.
For assay [9] the target is unchanged. To be noted: at 1 µM.
The target in assay [10] is Serine/threonine-protein kinase PAK 6 (Homo sapiens) (UniProt Q9NQU5). Particulars: at 0.1 µM.
The target is the same in assay [11]. Particulars: at 1 µM.
In assay [12] the test system is Tyrosine-protein kinase ABL1 (Homo sapiens), P00519 [E255K]. Particulars: at 0.1 µM.
Assay [13] has the same test system. Particulars: at 1 µM.
Assay [14] concerns Tyrosine-protein kinase ABL1 (Homo sapiens), P00519 [H396P]. Particulars: at 0.1 µM.
Assay [15] shares this test system. Particulars: at 1 µM.
Assay [16] has as its system Tyrosine-protein kinase ABL1 (Homo sapiens), P00519 [M351T]. To be noted: at 0.1 µM.
Assay [17] has the same test system. To be noted: at 1 µM.
Assay [18] concerns Tyrosine-protein kinase ABL1 (Homo sapiens), P00519 [Q252H]. To be noted: at 0.1 µM.
Assay [19] has the same test system. Particulars: at 1 µM.
In assay [20] the test system is Tyrosine-protein kinase ABL1 (Homo sapiens), P00519 [T315I]. To be noted: at 0.1 µM.

Several values for one entry are separate records, joined by “and”; a condition that tells them apart may be missing. Equal entries are not always repeated.

Sequence of Serine/threonine-protein kinase 26 (Homo sapiens) (Q9P289 2-416 limits assumed): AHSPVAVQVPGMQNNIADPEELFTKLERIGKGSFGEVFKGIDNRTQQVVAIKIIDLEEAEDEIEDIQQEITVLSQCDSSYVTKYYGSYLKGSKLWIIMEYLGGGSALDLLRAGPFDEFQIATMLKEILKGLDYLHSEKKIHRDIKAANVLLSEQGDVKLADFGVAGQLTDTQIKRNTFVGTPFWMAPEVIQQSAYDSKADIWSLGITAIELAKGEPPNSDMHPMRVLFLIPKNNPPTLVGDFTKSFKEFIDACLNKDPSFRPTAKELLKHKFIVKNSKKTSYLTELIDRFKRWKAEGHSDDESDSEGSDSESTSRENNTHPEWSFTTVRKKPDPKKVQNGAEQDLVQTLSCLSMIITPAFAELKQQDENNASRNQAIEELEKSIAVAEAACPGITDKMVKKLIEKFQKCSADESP
Sequence of Serine/threonine-protein kinase PAK 5 (Homo sapiens) (Q9P286 whole entry, looked up): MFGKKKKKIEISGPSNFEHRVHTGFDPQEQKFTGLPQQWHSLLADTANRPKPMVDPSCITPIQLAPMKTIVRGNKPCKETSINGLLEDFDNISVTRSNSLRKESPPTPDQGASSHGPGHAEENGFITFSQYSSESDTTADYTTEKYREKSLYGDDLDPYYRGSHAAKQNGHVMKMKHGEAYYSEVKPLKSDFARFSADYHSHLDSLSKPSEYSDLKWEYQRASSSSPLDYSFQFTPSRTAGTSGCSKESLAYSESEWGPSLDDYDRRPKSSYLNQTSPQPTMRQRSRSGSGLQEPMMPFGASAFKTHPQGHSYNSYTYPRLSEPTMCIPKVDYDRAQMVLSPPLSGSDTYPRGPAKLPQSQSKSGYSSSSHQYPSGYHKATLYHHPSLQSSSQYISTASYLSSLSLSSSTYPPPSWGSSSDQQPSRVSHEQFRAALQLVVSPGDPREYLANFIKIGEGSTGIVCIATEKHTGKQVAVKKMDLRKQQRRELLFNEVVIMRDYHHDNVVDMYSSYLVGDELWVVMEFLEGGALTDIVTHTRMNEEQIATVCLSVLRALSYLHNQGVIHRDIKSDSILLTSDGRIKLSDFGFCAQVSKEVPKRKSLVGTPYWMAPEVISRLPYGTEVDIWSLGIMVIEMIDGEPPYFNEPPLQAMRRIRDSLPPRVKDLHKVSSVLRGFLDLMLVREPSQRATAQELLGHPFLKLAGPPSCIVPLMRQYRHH
Sequence of Serine/threonine-protein kinase PAK 1 (Homo sapiens) (Q13153 whole entry): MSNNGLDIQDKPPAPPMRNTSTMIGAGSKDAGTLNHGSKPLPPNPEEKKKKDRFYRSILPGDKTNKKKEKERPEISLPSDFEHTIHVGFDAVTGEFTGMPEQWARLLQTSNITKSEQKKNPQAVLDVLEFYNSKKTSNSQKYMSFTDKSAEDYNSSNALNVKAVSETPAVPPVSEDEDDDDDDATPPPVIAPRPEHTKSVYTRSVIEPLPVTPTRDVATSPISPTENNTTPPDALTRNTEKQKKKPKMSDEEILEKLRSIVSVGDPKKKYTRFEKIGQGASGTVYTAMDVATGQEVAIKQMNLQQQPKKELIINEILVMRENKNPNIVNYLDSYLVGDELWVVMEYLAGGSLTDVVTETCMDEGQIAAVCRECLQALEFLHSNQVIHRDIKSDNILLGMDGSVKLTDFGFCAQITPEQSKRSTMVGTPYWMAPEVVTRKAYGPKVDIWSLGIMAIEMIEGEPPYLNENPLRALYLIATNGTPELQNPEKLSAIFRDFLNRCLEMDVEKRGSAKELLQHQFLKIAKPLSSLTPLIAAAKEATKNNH
Sequence of Serine/threonine-protein kinase PAK 2 (Homo sapiens) (Q13177 whole entry): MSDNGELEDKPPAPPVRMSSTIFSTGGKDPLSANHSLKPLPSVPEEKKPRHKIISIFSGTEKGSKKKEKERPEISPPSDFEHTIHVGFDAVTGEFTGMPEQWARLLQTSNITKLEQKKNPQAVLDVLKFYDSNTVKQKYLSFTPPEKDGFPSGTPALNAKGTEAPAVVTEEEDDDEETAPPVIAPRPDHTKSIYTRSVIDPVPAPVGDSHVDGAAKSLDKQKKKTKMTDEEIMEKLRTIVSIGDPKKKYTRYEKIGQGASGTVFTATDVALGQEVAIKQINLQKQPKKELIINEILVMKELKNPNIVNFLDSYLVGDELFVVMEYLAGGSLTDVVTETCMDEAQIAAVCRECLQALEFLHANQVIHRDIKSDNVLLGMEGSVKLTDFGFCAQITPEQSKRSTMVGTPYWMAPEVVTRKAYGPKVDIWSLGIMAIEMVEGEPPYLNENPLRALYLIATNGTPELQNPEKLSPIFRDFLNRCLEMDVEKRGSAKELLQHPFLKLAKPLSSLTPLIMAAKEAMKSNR
Sequence of Serine/threonine-protein kinase PAK 3 (Homo sapiens) (O75914 whole entry, looked up): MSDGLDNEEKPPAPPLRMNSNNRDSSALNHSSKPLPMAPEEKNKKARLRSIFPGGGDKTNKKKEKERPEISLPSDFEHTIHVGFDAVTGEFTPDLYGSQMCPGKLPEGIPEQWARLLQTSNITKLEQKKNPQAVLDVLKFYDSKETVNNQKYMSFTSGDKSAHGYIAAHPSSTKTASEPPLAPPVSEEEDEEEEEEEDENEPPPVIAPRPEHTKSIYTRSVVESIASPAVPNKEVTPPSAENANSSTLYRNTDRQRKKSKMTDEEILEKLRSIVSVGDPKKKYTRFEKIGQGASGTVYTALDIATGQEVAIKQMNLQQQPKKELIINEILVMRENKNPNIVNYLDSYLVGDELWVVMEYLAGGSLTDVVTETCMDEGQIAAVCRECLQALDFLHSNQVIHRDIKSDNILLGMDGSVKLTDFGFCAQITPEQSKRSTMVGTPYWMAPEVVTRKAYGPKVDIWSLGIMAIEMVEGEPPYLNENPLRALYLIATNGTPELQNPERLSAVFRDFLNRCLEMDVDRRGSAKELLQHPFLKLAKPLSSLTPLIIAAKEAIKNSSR
Sequence of Serine/threonine-protein kinase PAK 6 (Homo sapiens) (Q9NQU5 whole entry, looked up): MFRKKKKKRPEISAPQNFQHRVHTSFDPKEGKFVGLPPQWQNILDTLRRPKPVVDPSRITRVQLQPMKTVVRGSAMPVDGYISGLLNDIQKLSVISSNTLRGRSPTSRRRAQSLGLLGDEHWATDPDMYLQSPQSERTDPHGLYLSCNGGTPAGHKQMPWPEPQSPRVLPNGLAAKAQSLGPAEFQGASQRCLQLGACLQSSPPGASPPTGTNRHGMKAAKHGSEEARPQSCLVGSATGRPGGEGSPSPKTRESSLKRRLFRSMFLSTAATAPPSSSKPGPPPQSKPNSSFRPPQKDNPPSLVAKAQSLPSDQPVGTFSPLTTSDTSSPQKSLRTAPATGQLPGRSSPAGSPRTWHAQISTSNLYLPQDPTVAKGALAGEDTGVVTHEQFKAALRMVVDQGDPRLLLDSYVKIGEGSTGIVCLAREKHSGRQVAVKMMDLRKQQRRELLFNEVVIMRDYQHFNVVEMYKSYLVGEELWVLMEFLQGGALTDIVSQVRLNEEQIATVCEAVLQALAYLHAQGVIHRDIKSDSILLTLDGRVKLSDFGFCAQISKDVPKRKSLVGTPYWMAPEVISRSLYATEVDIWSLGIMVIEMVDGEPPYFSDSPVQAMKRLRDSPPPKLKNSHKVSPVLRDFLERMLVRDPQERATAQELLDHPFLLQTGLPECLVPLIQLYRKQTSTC

A word on the inhibition: it is the change of the read-out against control, counted positive when it falls. On to `CN1CCN(Cc2ccc(-c3cc4ncnc(Nc5ccc(OCc6cccc(F)c6)c(Cl)c5)c4s3)o2)CC1`, for which the inhibition in assay [1] was -2.57% and -0.01%; in [2], 6.52% and 11.3%; in assay [3] it was 6.39% and 9.31%; in assay [4] it was 0.62% and 1.36%; in [5] it was 1.83% and 3.59%; in assay [6] it was 3.14% and 6.57%. Also, the inhibition in [7] is 5.4% and 6.56%; in [8], 2.6%; in assay [9], 5.21%; in assay [10], -1.82%; in [11], -4.15% and 3.43%; in [12], 2.21% and 2.71%. In addition, the inhibition in [13] was 7.15% and 8.4%; in assay [14], 4.73% and 6.21%; in [15], 14.3% and 18%; in assay [16], 1.3% and 4.75%; in assay [17], 14.7% and 17.9%; in assay [18] it was 4.48% and 6.29%. Besides, the inhibition is 16.1% and 20.9% in assay [19]; 3.33% and 5.07% in assay [20].
As to `COc1cc(Nc2ncc(-c3ccccc3)o2)cc(OC)c1`, the inhibition in [1] is -4.28%; in assay [2], 6.86%; in assay [3] it was 6.69%; in assay [4], 1.76%; in [5] it was 1.6%; in [6] it was 4.74%. Also, the inhibition in assay [7] was 3.26%; in assay [8], 2.83%; in assay [9], 4.51%; in assay [10], 0.07%; in [11] it was -4.99%; in assay [12], 5.8%. The inhibition in assay [13] was found to be 23.1%; in [14] it was 9.34%; in assay [15], 39.7%; in [16], 8.13%; in [17] it was 41.1%; in assay [18], 9.25%. Further, the results for the inhibition in [19] and in [20] were 33.6% and 4.18%, respectively.
With `Cc1nnc(-c2cccc(-c3ccc(C(=O)NCC4CC4)cc3)c2)o1`, the inhibition in [1] came out at 0.39%; in assay [2], 9.41%; in assay [3], 10.5%; in assay [4] it was 2.54%; in assay [5], 3.86%; in assay [6], 7.07%. Further, the inhibition in assay [7] was 5.35%; in assay [8], 4.12%; in assay [9], 2.3%; in [10], 4.58%; in [11], -1.37%; in [12], 4.38%. Besides, the inhibition in assay [13] was 4.87%; in assay [14] it was 4.09%; in assay [15] it was 6.67%; in [16], 2.13%; in assay [17], 5.6%; in assay [18], 4.31%. Besides, the results for the inhibition in assay [19] and in [20] were 5.92% and 4.43%, respectively.
For `CN1CCC(n2cnc(-c3ccc(F)cc3)c2-c2ccnc(NCCO)n2)CC1`, the inhibition in [1] is 1.34%; in [2], 5.86%; in assay [3], 7.1%; in assay [4] it was 2.03%; in assay [5] it was 2.52%; in [6], 3.99%. Also, the inhibition was 3.76% in assay [7]; 0.7% in [8]; 1.35% in [9]; 3.38% in assay [10]; -2.04% in [11]; 2.22% in assay [12]. Also, the inhibition turned out to be 5.59% in assay [13]; 3.64% in assay [14]; 6.05% in assay [15]; 0.67% in assay [16]; 7.5% in [17]; 5.69% in assay [18]. Also, the inhibition worked out at 4.05% in assay [19] and 3.06% in assay [20].
On to `CN(C)CCNC(=O)Nc1ccc(N(C)c2ccnc(Nc3ccc(CS(C)(=O)=O)cc3)n2)cc1`, for which the inhibition in [1] is -2.49%; in assay [2], 4.61%; in [3] it was 9.49%; in assay [4], 1.79%; in assay [5], 2.9%; in assay [6], 3.73%. In addition, the inhibition in assay [7] is 4.29%; in assay [8], 1.15%; in assay [9], 6.27%; in assay [10], -1.56%; in [11], -1.22%; in [12], 2.92%. The inhibition was found to be 10.2% in assay [13]; 5.45% in assay [14]; 12.3% in assay [15]; 4.48% in assay [16]; 15.1% in [17]; 5.59% in [18]. Moreover, the values for the inhibition in assay [19] and in assay [20] were 17.4% and 4.39%, respectively.
Turning to `Nc1ncnc2occ(-c3ccc(NC(=O)Nc4cc(C(F)(F)F)ccc4F)cc3)c12`, the inhibition in assay [1] is 1.08% and -2.02%; in [2], 3.44% and -1.9%; in [3], 4.36% and -1.17%; in assay [4], 0.88% and -1%; in assay [5] it was 1.23% and -1.68%; in [6], 2.44% and -2.03%. Further, the inhibition in assay [7] was 1.87% and -1.59%; in [8] it was -0.44% and -3.26%; in assay [9], -2.53% and -0.87%; in [10], 1.24%; in [11], 0.09% and -8.17%; in [12], 5.05% and 2.1%. The inhibition in [13] is 33.4% and 18.4%; in assay [14] it was 24.2% and 11.5%; in assay [15] it was 73.1% and 58.4%; in assay [16], 56.4% and 49.1%; in assay [17], 84.6% and 76.3%; in assay [18], 55.7% and 45.2%. In addition, the inhibition in assay [19] is 79.1% and 74%; in assay [20], 53.6% and 39.2%.
